HP1b binding inh: HTS for Inhibitors of HP1-beta Chromodomain Interactions with Methylated Histone Tails. Chromobox protein homolog 1 (Homo sapiens), P83916. AlphaScreen HP1-beta / biotin-H3K9me3 peptide binding. Potency, µM (highest dose often 114 µM), inactives show at the highest dose activity change, negative = inhibition, hits mostly inhibitors. 390,000 tested, 0.56% active; note: potency is the fitted concentration of half-maximal effect; nearly all actives have a fitted effect of over 70% in size
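HP1-beta protein (50 nM final) preincubated 30 min at room temperature with biotinylated H3(1-18)K9me3 peptide (50 nM) in PBS pH 7.4, 0.01% Tween-20, then compound added for 30 min. AlphaScreen streptavidin donor/nickel chelate acceptor beads (10 ug/mL final), 30 min dark, luminescence read.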
PLK1 PBD inh: qHTS for Inhibitors of PLK1-PDB (polo-like kinase 1 - polo-box domain): Primary Screen. Plk1 PBD binding of FITC phosphopeptide, fluorescence polarization. Potency, µM, for the others: max response, negative = inhibition, most hits filed as inhibitors. 360,000 tested, 2.8% active. AID 720504, 2013; note: potency is the fitted concentration of half-maximal effect; series mostly up to about 57 µM; % is set by controls: 0 for no effect and ±100 for the full control effect; nearly all actives have a fitted effect of over 65% in size
PI5P4Ka inh: qHTS for Inhibitors of phosphatidylinositol 5-phosphate 4-kinase (PI5P4K) | max response, % | 330,000 tested, 1.2% active | AID 652105, 2013 | PI5P4Kalpha enzyme, ADP-Glo luminescence, 60 min; stronger effect = lower value; active = max response of -50% or lower; inconclusive = between -30% and -50%; inactive = -30% or higher; note: value at the top dose of about 77 µM; % is set by controls: 0 for no effect and ±100 for the full control effect
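ADP-Glo luminescence end-point read after a 60 min room-temperature kinase reaction of PI5P4Kalpha plus substrate, initiated with ATP at 5 microM final. Buffer: 0.038 M HEPES pH 7.4, EGTA, 0.1% CHAPS, 5% DMSO.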
JMJD2A Tudor inh: qHTS Assay for Inhibitors of JMJD2A-Tudor Domain; Lysine-specific demethylase 4A (Homo sapiens), O75164; AlphaScreen JMJD2A-Tudor / H3K4me3 peptide binding; Potency, µM (top dose mostly 114 µM), inactives show at the top dose activity change, negative = inhibition, actives largely listed as inhibitors; 390,000 tested, 4.4% active; AID 504339, 2011; note: potency is the fitted concentration of half-maximal effect; % is set by controls: 0 for no effect and ±100 for the full control effect; nearly all actives have a fitted effect of over 50% in size
BAZ2B inh: qHTS Assay for Inhibitors of BAZ2B; Bromodomain adjacent to zinc finger domain protein 2B (Homo sapiens), Q9UIF8; AlphaScreen BAZ2B-H3K14Ac peptide displacement; Potency, µM (doses to about 114 µM), without a hit: top-dose activity change, negative = inhibition, actives largely listed as inhibitors; 360,000 tested, 4.4% active; AID 504333, 2011; note: potency is the fitted concentration of half-maximal effect; % is set by controls: 0 for no effect and ±100 for the full control effect; nearly all actives have a fitted effect of over 60% in size
Target sequence (Q9UIF8 whole entry, looked up, the tested form may be a part): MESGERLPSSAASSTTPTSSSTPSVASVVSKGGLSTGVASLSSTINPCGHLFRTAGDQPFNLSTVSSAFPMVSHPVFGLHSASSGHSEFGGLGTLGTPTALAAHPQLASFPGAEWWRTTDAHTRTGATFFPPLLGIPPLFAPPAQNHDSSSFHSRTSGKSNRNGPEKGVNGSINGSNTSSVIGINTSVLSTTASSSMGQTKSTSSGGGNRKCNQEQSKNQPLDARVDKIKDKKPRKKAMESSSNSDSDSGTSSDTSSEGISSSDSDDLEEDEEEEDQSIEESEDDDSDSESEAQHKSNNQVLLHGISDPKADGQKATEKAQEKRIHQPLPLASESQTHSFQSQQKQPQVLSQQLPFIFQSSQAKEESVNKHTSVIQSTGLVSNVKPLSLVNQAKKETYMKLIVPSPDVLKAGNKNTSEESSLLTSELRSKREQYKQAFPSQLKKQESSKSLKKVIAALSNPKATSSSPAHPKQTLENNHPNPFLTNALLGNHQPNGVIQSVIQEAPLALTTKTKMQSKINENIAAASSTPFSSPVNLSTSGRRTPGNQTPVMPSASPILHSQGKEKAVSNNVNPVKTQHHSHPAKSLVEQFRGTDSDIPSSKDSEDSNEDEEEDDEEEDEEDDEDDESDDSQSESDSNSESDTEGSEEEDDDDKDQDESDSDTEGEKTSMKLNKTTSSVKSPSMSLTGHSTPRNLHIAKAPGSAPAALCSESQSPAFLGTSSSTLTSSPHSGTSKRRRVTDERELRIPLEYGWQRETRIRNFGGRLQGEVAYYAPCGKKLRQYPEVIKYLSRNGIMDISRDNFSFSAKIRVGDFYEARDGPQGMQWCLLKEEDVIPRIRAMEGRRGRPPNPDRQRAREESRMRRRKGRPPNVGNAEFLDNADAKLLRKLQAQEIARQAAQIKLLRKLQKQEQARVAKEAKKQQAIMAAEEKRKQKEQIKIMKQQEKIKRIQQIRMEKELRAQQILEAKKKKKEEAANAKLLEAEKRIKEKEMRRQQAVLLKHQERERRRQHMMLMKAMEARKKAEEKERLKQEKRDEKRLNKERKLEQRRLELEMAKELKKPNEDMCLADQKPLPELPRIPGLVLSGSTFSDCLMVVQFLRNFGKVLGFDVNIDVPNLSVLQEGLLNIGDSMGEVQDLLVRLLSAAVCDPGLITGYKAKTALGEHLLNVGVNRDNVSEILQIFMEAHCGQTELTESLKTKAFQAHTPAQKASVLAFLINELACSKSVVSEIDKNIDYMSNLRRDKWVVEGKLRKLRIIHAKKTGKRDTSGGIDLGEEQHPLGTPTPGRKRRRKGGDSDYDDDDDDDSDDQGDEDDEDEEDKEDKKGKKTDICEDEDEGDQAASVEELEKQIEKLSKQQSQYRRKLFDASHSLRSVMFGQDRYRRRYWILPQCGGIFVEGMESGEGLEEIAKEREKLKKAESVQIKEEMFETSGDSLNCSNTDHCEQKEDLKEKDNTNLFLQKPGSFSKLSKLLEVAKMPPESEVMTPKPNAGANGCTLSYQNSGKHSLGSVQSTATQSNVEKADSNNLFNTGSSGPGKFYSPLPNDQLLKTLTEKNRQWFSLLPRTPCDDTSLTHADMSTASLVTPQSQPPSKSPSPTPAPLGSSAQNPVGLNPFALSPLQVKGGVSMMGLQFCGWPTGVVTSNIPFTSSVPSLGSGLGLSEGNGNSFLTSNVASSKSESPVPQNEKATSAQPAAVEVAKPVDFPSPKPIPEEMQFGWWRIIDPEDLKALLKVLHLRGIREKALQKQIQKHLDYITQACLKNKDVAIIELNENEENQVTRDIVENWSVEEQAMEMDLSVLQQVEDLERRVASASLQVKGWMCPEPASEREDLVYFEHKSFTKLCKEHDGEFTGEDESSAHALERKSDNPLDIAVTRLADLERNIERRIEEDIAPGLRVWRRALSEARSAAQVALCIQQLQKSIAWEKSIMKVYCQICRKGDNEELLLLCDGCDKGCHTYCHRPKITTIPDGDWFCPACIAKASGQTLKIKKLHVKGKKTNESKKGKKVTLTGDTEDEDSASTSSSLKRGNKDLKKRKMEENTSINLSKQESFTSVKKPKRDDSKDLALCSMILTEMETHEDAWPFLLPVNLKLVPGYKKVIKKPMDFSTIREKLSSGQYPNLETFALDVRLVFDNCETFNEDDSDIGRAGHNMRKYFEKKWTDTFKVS
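Compounds, titrated to a top concentration of 110 uM, were incubated 30 min at room temperature with preformed BAZ2B/acetyl-K14 H3 peptide complex (50 nM each). Proximity signal was measured by AlphaScreen after 20 min with beads.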
GCN5L2 inh: qHTS Assay for Inhibitors of GCN5L2; GCN5L2 HAT assay, ThioGlo1 CoA-SH fluorescence; Histone acetyltransferase KAT2A (Homo sapiens), Q92830; Potency, µM (doses to about 58.9 µM), for inactives: at the top dose activity change, negative = inhibition, most hits filed as inhibitors; 390,000 tested, 0.21% active; note: potency is the fitted concentration of half-maximal effect; % is set by controls: 0 for no effect and ±100 for the full control effect
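Titration-based screen in which CoA formation is detected via maleimide probe ThioGlo1 (50uM) turning fluorescent on thiol reaction; substrates H3(1-25) 75uM and acetyl-CoA 70uM, GCN5L2 20nM, 20 min incubation at room temperature.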
* = called active by the depositor; u = inconclusive; x = no result given; ! = a repeat was not active; [ ] = remark or other dose. Hits are enriched below; roughly 7% of the tested compounds scored in any of these assays. Unless noted, calls come from the whole dose curve; as a rule, active = well fitted curve in the direction sought with a large enough effect; inconclusive = small, poorly fitted or top-dose-only effect, or another doubt; inactive = no such curve, though single readings can be large; an effect the other way counts as inactive or inconclusive.

SMILES	HP1b binding inh	PLK1 PBD inh	PI5P4Ka inh	JMJD2A Tudor inh	BAZ2B inh	GCN5L2 inh
COc1ccccc1CN(C)C(=O)COC(=O)c1c(C)noc1C	12%[57 µM]	-4%	-3	-10%	x	-3%
CC(C)c1ccc(OCCCCN2CCCCC2)cc1	u	-8%	-3	0.79µM*	79µM*	-5%
CN(C)c1ccc(C(CNC(=O)c2ccccc2)N2CCc3ccccc32)cc1 (centres undefined)	u	x	x	13µM*	11µM*	1%
COCCNC(=O)c1ccccc1NC(=O)c1nsc2ccccc12	7%[57 µM]	x	x	-1%	0%	-10%
COc1ccc(CCn2c(-c3ccc(C(C)(C)C)cc3)n[nH]c2=S)cc1OC	-31%	38µM*	-3	18µM*	-16%	-1%
COc1ccc(Br)cc1/C=C/C(=O)NC(=S)Nc1ccc(Cl)c(C(=O)O)c1	-5%	-17%	-10	-30%	u	0%
Cc1ccccc1NC(=S)N/N=C1\CC(C)(C)Oc2ccc(O)cc21	u	-19%	-18	40µM*	u	-20%
COc1ccc2nc(SCC(=O)c3c(C)[nH]c4ccccc34)nc(C)c2c1	12%	x	x	-13%	u	0%
Cc1ccc(S(=O)(=O)N(CC(=O)O)Cc2ccco2)cc1	-10%	-29%	-21	89µM*	56µM*	0%
COCCOC(=O)c1[nH]c2c(c1C)C(=O)CC(c1ccc(F)cc1)C2 (centres undefined)	40%	-5%	1	-25%	4%	-8%
C#CCOCCOCCOCCNc1nc(N2CCN(C(=O)[C@H](CCC(=O)O)n3cc(C(N)[C@H](C)CC)nn3)CC2)nc(N2CCN(C(=O)[C@H](Cc3cc4ccccc4[nH]3)n3cc(C(N)[C@H](C)CC)nn3)CC2)n1 (some centres undefined)	x	x	x	x	50µM*	-4%
NS(=O)(=O)c1ccc(CCNc2ncnc3c2cnn3-c2cccc(Cl)c2)cc1	14%	x	x	-29%	-9%	-2%
Cc1nccn1CC(O)COc1ccccc1 (centres undefined)	17%	0%	-1	-4%	4%	-2%
COc1ccc(Cn2ccc3nc(C)c(C(=O)Nc4ccc(OC)cc4)cc3c2=O)cc1	72%	x	x	-5%	4%	11%
COc1ccccc1CNC(=O)c1cc2sccc2n1Cc1ccc(Cl)cc1	26%	x	x	-25%	-3%	-4%
CCOc1ccc(NC(=O)CCS(=O)(=O)c2ccc(Br)cc2)cc1	20µM*	21µM*	-16	18µM*	35µM*!	u
CC1(C)CC(NC(=O)c2cc(COc3cccc(C(F)(F)F)c3)on2)CCO1 (centres undefined)	20%	-6%	12	5%	-3%[57.1 µM]	-7%
CCOC(=O)c1ccc(COC(=O)c2ccc3c(c2)-c2ccccc2C3=O)cc1	24%	-6%	0	-17%	7%	-7%
CCCC(CCC)C(=O)Nc1cccc(-c2cn3cccnc3n2)c1	26%[57 µM]	x	x	-9%	-12%	4%
Cn1cc(-c2cnc3c(NC=O)cc(-c4cccc(C(F)(F)F)c4)cn23)cn1	x	-21%	u	x	x	x
CC(=O)Nc1ccc(-c2sc(Nc3cccc4ccccc34)n[n+]2-c2ccccc2)cc1	23%	-12%	-14	-33%	u	-1%
Nc1ccccc1SC/C=C/CSc1ccccc1N	26%	12µM*	6	-18%	-22%	0%
C=CCn1c(SCC(=O)N2CC(=O)Nc3ccccc32)nc2scc(-c3ccccc3)c2c1=O	-14%	12µM*	-12	-12%[11.4 µM]	-29%	-8%
CC(C)C[C@@H](CNCC(=O)[C@H](Cc1c[nH]c2ccccc12)NC(=O)c1[nH]cnc1C(=O)N[C@@H](C)CN)NC(=O)c1nc[nH]c1C(=O)N[C@@H](C)C(=O)O	27%	-18%	-23	50µM*	x	x
COCCn1c(-c2ccccc2F)n[nH]c1=S	44%	-7%	-8	35µM*	22%	3%
SMILES	HP1b binding inh	PLK1 PBD inh	PI5P4Ka inh	JMJD2A Tudor inh	BAZ2B inh	GCN5L2 inh
Cc1cccc(N/N=C/c2ccc(O)c(O)c2O)c1	u	12µM*	-23	45µM*	50µM*	-9%
C[C@@H]1CN([C@@H](C)CO)C(=O)c2cccc(NC(=O)Nc3ccccc3)c2O[C@H]1CN(C)C(=O)Nc1cccc2ccccc12	22%	0%	9	-26%	x	-6%
COc1ccc(-c2n[nH]c(=S)n2-c2ccc3c(c2)OCCO3)cc1	u	-21%	-18	3.2µM*	-33%	0%
CCOc1ccccc1NC(=O)c1nc[nH]c1C(=O)Nc1ccccc1OCC	-2%	-21%	x	-20%	56µM*	-8%
CN1CCN2c3ccccc3CC3(C(=O)OC(C)(C)OC3=O)C2C1 (centres undefined)	21%[57 µM]	x	x	5%[57.1 µM]	x	x
NS(=O)(=O)c1cccc(NC(=O)CCCNC(=O)c2ccc(Cl)cc2)c1	18%	-7%	4	-10%	-10%	-2%
O=C(C[n+]1ccccc1)N/N=C/c1c(F)cccc1Cl	28%	-5%	-4	-11%	56µM*	10%
Nc1ccc(O)c(-c2nc3ccccc3s2)c1	-2%	-29%	u	-16%	-28%	-10%
CCCSc1ncc(Cl)c(C(=O)N(Cc2ccc(N(C)C)cc2)C2CCS(=O)(=O)C2)n1 (centres undefined)	-7%	x	x	56µM*	22µM*	-12%
O=C(O)c1ccc2c(c1)C(=O)N([C@H](Cc1ccccc1)C(=O)O)C2=O	x	x	x	-28%	79µM*	3%
Cc1cc(OCc2cc(C(=O)N(C)CCCN3CCOCC3)no2)cc(C)c1Cl	19%	u	2	89µM*	-18%	-4%
O=C(/C=C/c1ccco1)Nc1ccc2nc3n(c(=O)c2c1)CCCC3	47%	1%	0	-3%	-4%	-15%
CC(=O)Nc1cccc(NC(=O)CSc2nnnn2-c2ccc3c(c2)OCO3)c1	x	x	x	x	-19%	-10%
